This passage reports Potency results from PubChem BioAssay (NCATS).

Inconclusive results are not listed. Where a call stands in place of a potency, no number is given. The source made the active and inactive calls. Calls follow the shape of the dose curve; as a rule, active = well fitted cell-killing curve with a large enough effect; inconclusive = small, poorly fitted or top-dose-only effect, or effect the other way; inactive = flat fitted curve, though single readings scatter.
Potency is read from the fitted curve at half-maximal effect.

The first experiment concerns Hek293T. Kind of experiment: Primary qHTS to identify gynecologic anti-cancer compounds using libraries of approved drugs and bioactive compounds (AID 1345084). Also: nearly all actives have a fitted effect of over 55% in size. The following applies: Gynecologic cancer cell panel viability, ATPlite luminescence, 48 h, control line for the selectivity index; series mostly up to 57.5 µM. In outline:
(§1)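 Five-concentration response, 48 h; readout is ATP-driven luciferase luminescence.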
On the technique in general: In qHTS, concentration-response curves come from the screen itself.
For the molecule `CN1C[C@H](CNC(=O)OCc2ccccc2)C[C@@H]2c3cccc4c3c(cn4C)C[C@H]21`, the Potency result is “inactive”.

With `COc1ccc(C(=O)c2c(C)n(CCN3CCOCC3)c3ccccc23)cc1`, the Potency result was “inactive”.

As for `c1ccc2c(c1)OCC(C1=NCCN1)O2` (configuration not stated), the Potency is 28.2 µM (active).

On to `c1ccc(C2CC2)c(OCC2=NCCN2)c1`, for which the Potency result was “inactive”.

In the case of `N#CC(C#N)=Cc1ccc(O)c(O)c1`, the Potency result is “inactive”.

As to `Clc1ccc(COC(Cn2ccnc2)c2ccc(Cl)cc2Cl)cc1` (configuration not stated), the Potency entry is “inactive”.

With `CCC(=O)C(CC(C)N(C)C)(c1ccccc1)c1ccccc1` (configuration not stated), the Potency result was “inactive”.

Regarding `CC[C@@H](CO)NC(=O)[C@@H]1C=C2c3cccc4[nH]cc(c34)C[C@H]2N(C)C1`, the Potency result was “inactive”.

In the case of `CC(C)CC(N(C)C)C1(c2ccc(Cl)cc2)CCC1` (configuration not stated), the Potency result is “inactive”.

`C[C@]12CCC(=O)C(O)=C1CC[C@@H]1[C@@H]2CC[C@]2(C)C(=O)CC[C@@H]12`: the Potency result is “inactive”.

As to `C=C(C)[C@H]1Cc2c(ccc3c2O[C@@H]2COc4cc(OC)c(OC)cc4[C@@H]2C3=O)O1`, the Potency is 0.891 µM (active).

Take `Cc1cc(SCc2sc(-c3ccc(C(F)(F)F)c(F)c3)nc2C)ccc1OCC(=O)O`: the Potency entry is “inactive”.

Consider `CC(C)=CCOc1c2occc2cc2ccc(=O)oc12`, for which the Potency entry was “inactive”.

For the molecule `C[C@]12CC[C@H]3[C@@H](CCC4=CC(=O)CC[C@@H]43)[C@@H]1CC[C@@H]2OC(=O)CCc1ccccc1`, the Potency entry is “inactive”.

For the molecule `N[C@@H]1C[C@H]1c1ccccc1`, the Potency result was “inactive”.

As for `O=c1[nH]c2ccccc2n1C1CCN(CCCC(c2ccc(F)cc2)c2ccc(F)cc2)CC1`, the Potency result was “inactive”.

Regarding `CC1NCCOC1c1ccccc1` (configuration not stated), the Potency result was “inactive”.

With `Oc1ccc(Cl)cc1Cc1ccccc1`, the Potency entry is “inactive”.

As for `N[C@@H](Cc1ccc(N(CCCl)CCCl)cc1)C(=O)O`, the Potency result was “inactive”.

On to `CC[N+]1(C)CCCC(OC(=O)C(O)(c2ccccc2)c2ccccc2)C1` (configuration not stated), for which the Potency entry is “inactive”.

For the molecule `Clc1cccc(N2CCNCC2)c1`, the Potency entry is “inactive”.

Take `CN(C)CCc1ccc(O)cc1`: the Potency entry is “inactive”.

Another experiment relates to JEG-3. The description is as above. The conditions noted are these: Gynecologic cancer cell panel viability, ATPlite luminescence, 48 h; series mostly up to 57.5 µM. In a few lines: as §1
On to `CN1C[C@H](CNC(=O)OCc2ccccc2)C[C@@H]2c3cccc4c3c(cn4C)C[C@H]21`, for which the Potency result is “inactive”.

For the molecule `COc1ccc(C(=O)c2c(C)n(CCN3CCOCC3)c3ccccc23)cc1`, the Potency entry was “inactive”.

Regarding `c1ccc2c(c1)OCC(C1=NCCN1)O2` (configuration not stated), the Potency result is “inactive”.

For the molecule `CCC(=O)C(CC(C)N(C)C)(c1ccccc1)c1ccccc1` (configuration not stated), the Potency result was “inactive”.

On to `Fc1ccc(C(OCCN2CCN(CCCc3ccccc3)CC2)c2ccc(F)cc2)cc1`, for which the Potency result was “inactive”.

Take `CC(C)CC(N(C)C)C1(c2ccc(Cl)cc2)CCC1` (configuration not stated): the Potency entry was “inactive”.

Consider `CNC(=O)N1N=C(c2ccc(N)cc2)c2cc3c(cc2CC1C)OCO3` (configuration not stated), for which the Potency result was “inactive”.

Consider `CCCC1CCCCN1` (configuration not stated), for which the Potency result was “inactive”.

As to `CNC(=O)c1ccc(N2C(=S)N(c3ccc(C#N)c(C(F)(F)F)c3)C(=O)C23CCC3)cc1F`, the Potency entry was “inactive”.

As for `CC(C)=CCOc1c2occc2cc2ccc(=O)oc12`, the Potency result was “inactive”.

As for `N[C@@H]1C[C@H]1c1ccccc1`, the Potency entry was “inactive”.

Take `CO[C@]12CC[C@@]3(C[C@@H]1[C@](C)(O)C(C)(C)C)[C@@H]1Cc4ccc(O)c5c4[C@@]3(CCN1CC1CC1)[C@H]2O5`: the Potency entry is “inactive”.

Take `N[C@@H](Cc1ccc(N(CCCl)CCCl)cc1)C(=O)O`: the Potency entry is “inactive”.

A further experiment relates to OV90. Described as above. The following applies: Gynecologic cancer cell panel viability, ATPlite luminescence, 48 h; series mostly up to 57.5 µM. In outline: as §1
On to `CN1C[C@H](CNC(=O)OCc2ccccc2)C[C@@H]2c3cccc4c3c(cn4C)C[C@H]21`, for which the Potency entry is “inactive”.

Take `COc1ccc(C(=O)c2c(C)n(CCN3CCOCC3)c3ccccc23)cc1`: the Potency entry is “inactive”.

As to `c1ccc(C2CC2)c(OCC2=NCCN2)c1`, the Potency result is “inactive”.

As to `N#CC(C#N)=Cc1ccc(O)c(O)c1`, the Potency entry was “inactive”.

Regarding `Clc1ccc(COC(Cn2ccnc2)c2ccc(Cl)cc2Cl)cc1` (configuration not stated), the Potency was 17.8 µM (active).

For the molecule `CC[C@@H](CO)NC(=O)[C@@H]1C=C2c3cccc4[nH]cc(c34)C[C@H]2N(C)C1`, the Potency entry was “inactive”.

In the case of `Fc1ccc(C(OCCN2CCN(CCCc3ccccc3)CC2)c2ccc(F)cc2)cc1`, the Potency was 22.4 µM (active).

For `CC(C)CC(N(C)C)C1(c2ccc(Cl)cc2)CCC1` (configuration not stated), the Potency result is “inactive”.

For the molecule `C[C@]12CCC(=O)C(O)=C1CC[C@@H]1[C@@H]2CC[C@]2(C)C(=O)CC[C@@H]12`, the Potency entry is “inactive”.

For the molecule `CC(=O)Nc1cc([As](=O)(O)O)ccc1O`, the Potency result is “inactive”.

For `CCCC1CCCCN1` (configuration not stated), the Potency result was “inactive”.

For the molecule `CNC(=O)c1ccc(N2C(=S)N(c3ccc(C#N)c(C(F)(F)F)c3)C(=O)C23CCC3)cc1F`, the Potency entry was “inactive”.

Consider `Cc1cc(SCc2sc(-c3ccc(C(F)(F)F)c(F)c3)nc2C)ccc1OCC(=O)O`, for which the Potency result was “inactive”.

In the case of `CC(C)=CCOc1c2occc2cc2ccc(=O)oc12`, the Potency result is “inactive”.

With `C[C@]12CC[C@H]3[C@@H](CCC4=CC(=O)CC[C@@H]43)[C@@H]1CC[C@@H]2OC(=O)CCc1ccccc1`, the Potency entry was “inactive”.

As to `N[C@@H]1C[C@H]1c1ccccc1`, the Potency entry is “inactive”.

For `CC1NCCOC1c1ccccc1` (configuration not stated), the Potency entry was “inactive”.

On to `COc1ccc(Cc2nccc3cc(OC)c(OC)cc23)cc1OC`, for which the Potency was 11.2 µM (active).

For `CCC(COC(=O)c1cc(OC)c(OC)c(OC)c1)(c1ccccc1)N(C)C` (configuration not stated), the Potency result was “inactive”.

Consider `Clc1cccc(N2CCNCC2)c1`, for which the Potency entry was “inactive”.

In a further experiment the test system is PA-1. Described as above. The conditions noted are these: Gynecologic cancer cell panel viability, ATPlite luminescence, 48 h; series mostly up to 57.5 µM. In outline: as §1
Background: In ATP-based viability assays light output follows the ATP content of the culture.
Consider `CN1C[C@H](CNC(=O)OCc2ccccc2)C[C@@H]2c3cccc4c3c(cn4C)C[C@H]21`, for which the Potency result is “inactive”.

`COc1ccc(C(=O)c2c(C)n(CCN3CCOCC3)c3ccccc23)cc1`: the Potency result is “inactive”.

`c1ccc2c(c1)OCC(C1=NCCN1)O2` (configuration not stated): the Potency is 15.8 µM (active).

Consider `CCC(=O)C(CC(C)N(C)C)(c1ccccc1)c1ccccc1` (configuration not stated), for which the Potency entry was “inactive”.

`CC[C@@H](CO)NC(=O)[C@@H]1C=C2c3cccc4[nH]cc(c34)C[C@H]2N(C)C1`: the Potency entry was “inactive”.

As to `CC(C)CC(N(C)C)C1(c2ccc(Cl)cc2)CCC1` (configuration not stated), the Potency entry was “inactive”.

`C[C@]12CCC(=O)C(O)=C1CC[C@@H]1[C@@H]2CC[C@]2(C)C(=O)CC[C@@H]12`: the Potency result was “inactive”.

As for `C=C(C)[C@H]1Cc2c(ccc3c2O[C@@H]2COc4cc(OC)c(OC)cc4[C@@H]2C3=O)O1`, the Potency was 1.26 µM (active).

For the molecule `CNC(=O)N1N=C(c2ccc(N)cc2)c2cc3c(cc2CC1C)OCO3` (configuration not stated), the Potency entry was “inactive”.

For the molecule `CC(=O)Nc1cc([As](=O)(O)O)ccc1O`, the Potency result was “inactive”.

As to `CCCC1CCCCN1` (configuration not stated), the Potency result is “inactive”.

Consider `CNC(=O)c1ccc(N2C(=S)N(c3ccc(C#N)c(C(F)(F)F)c3)C(=O)C23CCC3)cc1F`, for which the Potency result is “inactive”.

For the molecule `Cc1cc(SCc2sc(-c3ccc(C(F)(F)F)c(F)c3)nc2C)ccc1OCC(=O)O`, the Potency entry is “inactive”.

Consider `CC(C)=CCOc1c2occc2cc2ccc(=O)oc12`, for which the Potency entry was “inactive”.

On to `N[C@@H]1C[C@H]1c1ccccc1`, for which the Potency result was “inactive”.

Take `O=c1[nH]c2ccccc2n1C1CCN(CCCC(c2ccc(F)cc2)c2ccc(F)cc2)CC1`: the Potency entry was “inactive”.

For the molecule `CC1NCCOC1c1ccccc1` (configuration not stated), the Potency result was “inactive”.

As to `Oc1ccc(Cl)cc1Cc1ccccc1`, the Potency entry is “inactive”.

In the case of `CCC(COC(=O)c1cc(OC)c(OC)c(OC)c1)(c1ccccc1)N(C)C` (configuration not stated), the Potency entry is “inactive”.

Take `CC[N+]1(C)CCCC(OC(=O)C(O)(c2ccccc2)c2ccccc2)C1` (configuration not stated): the Potency entry was “inactive”.

For the molecule `Clc1cccc(N2CCNCC2)c1`, the Potency entry was “inactive”.

Consider `CN(C)CCc1ccc(O)cc1`, for which the Potency result was “inactive”.
